Paper PMC12864922, “TDP-43 directly inhibits mRNA accumulation in neurites through modulation of mRNA stability”
Whole data set: some 9,900 sequences, median “r (bound/input frequency ratio)” near 0.7, cut for the highest 2% near 6.5. Many of the other results were omitted from the sample, so the highest values are more common in it than they were.

B1: ENSMUSG00000031028.145|Tub (ssRNA)
RNA: GGGAGUUCUACAGUCCGACGAUCGCUUCGAUAUCCGCAUGCUAACAGGAUCUAGGUCACCAUUCAAGUAAUGGUAUGCUUCAGGAAGAAUGUCCUCUCUGGGAAGACUCAGCUCCCAUUAUUGCCAGCAUGCCAUGAUCAGUGAGGGCUGUGUGCCAUGCUUAGGGGGAUGGCGCAGGGUGAGGGGAGCAGAGGAUAUUUUAGGGCCACAAGAGCUCAGAGGUAGCGGACCUCUGUGUGGUUCACCAACAGCAAUGCUGAUCCCUGAGUAUAGGGCACAUGUCUCUUGGUUACCUCACUGGUUCUCUUGCGGUCGCACUAGUGUGGAAUUCUCGGGUGUCAAGG
B2: ENSMUSG00000061578.1426|Ksr2 (ssRNA)
RNA: GGGAGUUCUACAGUCCGACGAUCGCUUCGAUAUCCGCAUGCUACUCUUCCUUUUCCUUUUUAGAUCUGUCUUGCUCUCUGUCUCUCUCACUCAUUGCCAACAUGUUGCUGGGAAAGAAUAUUUGAUUUAGAUGCCAAUCAGGAAGGCAAGUAGGAUGGAUGGAUGAGUGAGUGGAUAGGUAGGUAUAUAAAUGGAUGGAUGGGUGAUGGAUGGGUAAAUGAAUGGAUAGGUAUGUGAAUGAAUGGAUGAUGGAUGAAUGGAUGGGUAGGUGGGUAGAUAGGUAUAUGAAUGAAUGGAUGAAUGCUCUUGCGGUCGCACUAGUGUGGAAUUCUCGGGUGUCAAGG
B3: ENSMUSG00000043670.185|Diras1|17:21;114:118;148:152;162:171;177:184;217:221;250:260 (ssRNA)
RNA: GGGAGUUCUACAGUCCGACGAUCGCUUCGAUAUCCGCAUGCUAGCCUCUUUGCUGGUCAACACAACUCUGGAGACUGUCCCCCAUGUCUGCCCUGAGUUACGGAGCCCCUGUGGUAUCUGCGAGACUGUCCAGGAGACUUGAGUGGCUCCUGGGCCACACACCCACCCAGAUGAGGGUGACUUAGAAUUCACACAUUAUGUGCCACACACACACGAUGGCACACACACUGUCUUGGGAUGGGGUGUUCUUGCACCACUUACACAUCUUAGUGAGACCACAGUGUAAGUGGCCCACACACACACCUCUUGCGGUCGCACUAGUGUGGAAUUCUCGGGUGUCAAGG
B4: ENSMUSG00000029028.10|Lrrc47|60:64;66:70;82:87;89:93;95:99;111:116;118:122;124:128;145:149;161:166;168:172;184:188;191:195;197:201;213:218;220:224;241:245;247:2 … (ssRNA)
RNA: GGGAGUUCUACAGUCCGACGAUCGCUUCGAUAUCCGCAUGCUAGACGGACCUGAUCACCCUCCCUCCCCACGUGACUGUGGUCCGCUGACAGGCUCCUGUAGCACACGCACACCUGUAGGUGUCACACACGCACACGCACACCUGUAGGUGUCACACACGCACACGCACACCUAUAGGUAUCUGUGGCACACCUGUAGGUGUCACACACGCACACCUGUAGGUGUCACACAAGCACACGCACACCUGUAGGUGUCACACACGCACACCUAGGUGUCUGUAUAGCACACGCACACCUGUAGAUGCUCUUGCGGUCGCACUAGUGUGGAAUUCUCGGGUGUCAAGG
B5: ENSMUSG00000029028.6|Lrrc47 (ssRNA)
RNA: GGGAGUUCUACAGUCCGACGAUCGCUUCGAUAUCCGCAUGCUACUUGAAGGUGGUGUACCCAUCCAAGACGGACCUGAUCACCCUCCCUCCCCACGUGACUGUGGUCCGCUGACAGGCUCCUGUAGGUGUGGGUGUGCUGUAGGUGUCUGUGUGGGUGUGGGUGUGCUGUAGGUGUCUGUGUGGGUGUGGGUGUGCUAUAGGUAUCUGUGGGUGUGCUGUAGGUGUCUGUGUGGGUGUGCUGUAGGUGUCUGUGUAGGUGUGGGUGUGCUGUAGGUGUCUGUGUGGGUGUGCUAGGUGUCUGUCUCUUGCGGUCGCACUAGUGUGGAAUUCUCGGGUGUCAAGG
B6: ENSMUSG00000029028.7|Lrrc47 (ssRNA)
RNA: GGGAGUUCUACAGUCCGACGAUCGCUUCGAUAUCCGCAUGCUAGGUGGUGUACCCAUCCAAGACGGACCUGAUCACCCUCCCUCCCCACGUGACUGUGGUCCGCUGACAGGCUCCUGUAGGUGUGGGUGUGCUGUAGGUGUCUGUGUGGGUGUGGGUGUGCUGUAGGUGUCUGUGUGGGUGUGGGUGUGCUAUAGGUAUCUGUGGGUGUGCUGUAGGUGUCUGUGUGGGUGUGCUGUAGGUGUCUGUGUAGGUGUGGGUGUGCUGUAGGUGUCUGUGUGGGUGUGCUAGGUGUCUGUAUAGGUCUCUUGCGGUCGCACUAGUGUGGAAUUCUCGGGUGUCAAGG
B7: ENSMUSG00000029028.9|Lrrc47 (ssRNA)
RNA: GGGAGUUCUACAGUCCGACGAUCGCUUCGAUAUCCGCAUGCUAAUCCAAGACGGACCUGAUCACCCUCCCUCCCCACGUGACUGUGGUCCGCUGACAGGCUCCUGUAGGUGUGGGUGUGCUGUAGGUGUCUGUGUGGGUGUGGGUGUGCUGUAGGUGUCUGUGUGGGUGUGGGUGUGCUAUAGGUAUCUGUGGGUGUGCUGUAGGUGUCUGUGUGGGUGUGCUGUAGGUGUCUGUGUAGGUGUGGGUGUGCUGUAGGUGUCUGUGUGGGUGUGCUAGGUGUCUGUAUAGGUGUGGGUGUGCUGCUCUUGCGGUCGCACUAGUGUGGAAUUCUCGGGUGUCAAGG
B8: ENSMUSG00000029028.8|Lrrc47 (ssRNA)
RNA: GGGAGUUCUACAGUCCGACGAUCGCUUCGAUAUCCGCAUGCUAGUACCCAUCCAAGACGGACCUGAUCACCCUCCCUCCCCACGUGACUGUGGUCCGCUGACAGGCUCCUGUAGGUGUGGGUGUGCUGUAGGUGUCUGUGUGGGUGUGGGUGUGCUGUAGGUGUCUGUGUGGGUGUGGGUGUGCUAUAGGUAUCUGUGGGUGUGCUGUAGGUGUCUGUGUGGGUGUGCUGUAGGUGUCUGUGUAGGUGUGGGUGUGCUGUAGGUGUCUGUGUGGGUGUGCUAGGUGUCUGUAUAGGUGUGGGUCUCUUGCGGUCGCACUAGUGUGGAAUUCUCGGGUGUCAAGG
B9: ENSMUSG00000029028.10|Lrrc47 (ssRNA)
RNA: GGGAGUUCUACAGUCCGACGAUCGCUUCGAUAUCCGCAUGCUAGACGGACCUGAUCACCCUCCCUCCCCACGUGACUGUGGUCCGCUGACAGGCUCCUGUAGGUGUGGGUGUGCUGUAGGUGUCUGUGUGGGUGUGGGUGUGCUGUAGGUGUCUGUGUGGGUGUGGGUGUGCUAUAGGUAUCUGUGGGUGUGCUGUAGGUGUCUGUGUGGGUGUGCUGUAGGUGUCUGUGUAGGUGUGGGUGUGCUGUAGGUGUCUGUGUGGGUGUGCUAGGUGUCUGUAUAGGUGUGGGUGUGCUGUAGAUGCUCUUGCGGUCGCACUAGUGUGGAAUUCUCGGGUGUCAAGG
B10: ENSMUSG00000031028.612|Tub|38:42 (ssRNA)
RNA: GGGAGUUCUACAGUCCGACGAUCGCUUCGAUAUCCGCAUGCUAUGAGCAGCUAGAGCAUUUGAGCAACCCAUGUAAUCUUACACAUUCCCUCCCUGUAAGAAGGCCUGUCAGAGCUUGCUGUAGGAGUUAGGGUAAAUGAAAGUUAGUCCUGGCUCUCAUCACCACCUUUCCUAGCUCAUCACUGUGCCUUCUUUCUUCCCUAAGAAAGACAAUGCACCCCUCUCUUCUGUUCUCCUGCCCCUUCGCCCCCACUGAGGUCCAGGUAGAGCAGAUGAGGCUGAAAUGUAGAGUGUUCUAUAGAGCUCUUGCGGUCGCACUAGUGUGGAAUUCUCGGGUGUCAAGG
B11: ENSMUSG00000043670.77|Diras1|85:90 (ssRNA)
RNA: GGGAGUUCUACAGUCCGACGAUCGCUUCGAUAUCCGCAUGCUAGGAUCUGAAAACAGGGACCUGGCUAAGGAACUGCUCAUCCCAGUCAGGCCCAGAGAGGUUACCUUGCCUCUCCAUCUCUGUCCCACACACCCCAGCCAUGCCCACUGUCCCUGUCCCUCACAUUCUAUCACUGUGACCUCUGGGGAGUGCCCAUUGACCUCAUCUUCCUUCACUAAUAUCUUAUUUCUUUCACCUGAUCCUGUCCUUUCCCCGUGACCUCUGACCUGUGGCCUUCCCUGGGUCCAGAACACCCCUGUCCUCUCUUGCGGUCGCACUAGUGUGGAAUUCUCGGGUGUCAAGG
B12: ENSMUSG00000090935.47|Synj2bp (ssRNA)
RNA: GGGAGUUCUACAGUCCGACGAUCGCUUCGAUAUCCGCAUGCUAGCGGGAUGUGCUGUGUCCCUGAGAGUACAGCACAGGGUAGGUAUUACCUGCACCUGGAUAUGGGACAGUAGGCUUUUACACUGUUCUUGUGAAUAGGUUUGUAAGCUUCAAAGUCUGCUUUACUUUAUCUUCUGUUAUGAUUGCCUUUGUCAGCAUAGGCAGGAGUCCUUUAGGAUUUCUGCCUAUCAGUAAAAGAAGUAUGUAACCCAAGUUCUACCUUCAGUGGAUUAAAGUUUCAUUAAGUGAAAAUGGAAAGAAAGCUCUUGCGGUCGCACUAGUGUGGAAUUCUCGGGUGUCAAGG
B13: ENSMUSG00000058297.314|Spock2 (ssRNA)
RNA: GGGAGUUCUACAGUCCGACGAUCGCUUCGAUAUCCGCAUGCUAGCUGAGGCUUCCAGGACAAAGCCCCAGUCUGGCUCUCCCCCAGCCUCUCAGGGGCACUGGCUGGUCACAUCCACUGAGUAUUGAUCGGUUGGACUUUAGGGAAGAGCCUCCUCCUUCCCAUUCCUUUCUGCCACCCUGGAAUGGCCACCUUAAUCGUCAUCUCCUCGGGGGGAAUACGGAAAUGUCACCAAGCUCCAUAAAGUGCUUCUCAUUCCACGACACAGUUCUGACUCUCCGGGUGACUGUCACCUGCUCCCAUCCUCUUGCGGUCGCACUAGUGUGGAAUUCUCGGGUGUCAAGG

biological target: TDP-43 (Homo sapiens, UniProt Q13148 1-414); test: RNA Bind-n-Seq with designed 260-mer pool; 25 mM Tris-HCl, 150 mM KCl, 3 mM MgCl2, BSA (printed 500 mg/mL), 20 units/mL SUPERase IN; pH not stated; 500 nM RNA pool, 1 h, 4 C; TDP-43 5, 50, 500 nM; high values mean tight binding; conditions: protein: recombinant; tags: SBP (GST cleaved off with PreScission; pGEX-GST-SBP)
Procedure, shortened: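 The incubation lasted 1 h at 4 °C and used 500 nM of an in vitro-transcribed 260-nt 3′ UTR oligo pool with recombinant SBP-tagged TDP-43 at 5, 50 or 500 nM immobilized on streptavidin beads. It took place in 25 mM Tris-HCl, 150 mM KCl, 3 mM MgCl2, BSA and SUPERase IN. Bound RNA was washed, eluted with biotin, converted to cDNA, PCR-amplified and sequenced to give R, each oligo's normalized abundance in the bound sample divided by that in input. Two independent protein batches provided the duplicates.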

Sequence of TDP-43 (Q13148 whole entry): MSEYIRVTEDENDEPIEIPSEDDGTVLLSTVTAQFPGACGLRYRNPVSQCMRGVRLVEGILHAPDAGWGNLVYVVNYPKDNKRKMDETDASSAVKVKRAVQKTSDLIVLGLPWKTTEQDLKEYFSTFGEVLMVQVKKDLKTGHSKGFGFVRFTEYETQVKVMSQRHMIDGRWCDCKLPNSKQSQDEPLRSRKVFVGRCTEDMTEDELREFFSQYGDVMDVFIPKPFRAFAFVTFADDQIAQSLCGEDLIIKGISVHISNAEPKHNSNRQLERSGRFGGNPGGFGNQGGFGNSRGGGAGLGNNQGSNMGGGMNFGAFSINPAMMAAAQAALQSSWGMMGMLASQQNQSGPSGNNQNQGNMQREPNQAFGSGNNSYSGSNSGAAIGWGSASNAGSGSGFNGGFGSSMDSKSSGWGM

| Binder | binding signal |
| --- | --- |
| B1 | 0.682 R (bound/input frequency ratio) |
| B2 | 4.09 R (bound/input frequency ratio) |
| B3 | 0.956 R (bound/input frequency ratio) |
| B4 | 1.07 R (bound/input frequency ratio) |
| B5 | 5.29 R (bound/input frequency ratio) |
| B6 | 5.82 R (bound/input frequency ratio) |
| B7 | 6.63 R (bound/input frequency ratio) |
| B8 | 5.96 R (bound/input frequency ratio) |
| B9 | 6.52 R (bound/input frequency ratio) |
| B10 | 1.48 R (bound/input frequency ratio) |
| B11 | 2.44 R (bound/input frequency ratio) |
| B12 | 1.42 R (bound/input frequency ratio) |
| B13 | 1.1 R (bound/input frequency ratio) |
